Sampled rows, rich in hits. Any-hit rate of the full collection: about 1.6%.
p53ts 39C kill – qHTS Screen for Compounds that Selectively Target Cancer Cells with p53 Mutations: Cytotoxicity of p53ts Cells at the Nonpermissive Temperature. H1299-p53A138V viability at 39C, ATP luminescence, 24 h. Potency, µM (top dose mostly 46.1 µM), without a hit: top-dose activity change, negative = cell killing, hits mostly cytotoxic. 130,000 compounds, 1.5% hits. AID 902, 2007; also: potency is read from the fitted curve at half-maximal effect; % is scaled to controls: 0 for no effect and ±100 for the full control effect; nearly all actives have a fitted effect of over 55% in size
Ub-GFP proteasome – Ubiquitin-GFP Assay. Ubiquitin-GFP reporter cells, proteasome inhibition, GFP fluorescence; response scale: untreated = 0%, 10 µM MG-132 = 100%. Potency, µM (doses to about 45.9 µM), inactives show at the highest dose activation (GFP accumulation), most hits filed as activators. 67,000 tested, under 10 active; active = well fitted activation curve with a large enough effect, not every such curve was filed as active; inconclusive = small, poorly fitted or top-dose-only effect, or another doubt; inactive = no such curve, though single readings can be large or run the other way; also: potency is read from the fitted curve at half-maximal effect
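Proteasome block read as GFP accumulation: ubiquitin(G76V)-GFP U2OS cells exposed to compound (2.9 nM–46 uM) for 4 hr at 37 C. Normalization used untreated cells as 0% and 10 uM MG-132 as 100%; concentration-response curves fitted.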
HBB splice mod – qHTS Assay for Modulators of Hemoglobin Beta Chain Splicing | HBB splicing reporter cell assay, activation; EGFP reporter with mutant IVS2-654 intron; response scale: normalised to 500 nM splice-correcting PNA | Potency, µM (highest dose often 46.1 µM), without a hit: at the top dose activation, usual class: activators | 65,000 compounds, 0.06% hits; also: potency is read from the fitted curve at half-maximal effect; 0% is about no effect
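Compounds were applied for 2 days to HeLa EGFP-654 cells, 500/well in Optimem with 2% FCS. The reporter's EGFP is disrupted by mis-splicing of beta-globin intron IVS2-654. Readout: summed well GFP fluorescence from 488 nm laser scanning; reference was 500 nM antisense […] 654 PNA.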
Peg3 imprint – qHTS Assay for Compounds that Induce Erasure of Genomic Imprints | mouse ES Peg3-LacZ reporter, beta-gal luminescence, 40 h | Potency, µM (top dose mostly 60.7 µM), inactives show at the highest dose activity change, positive = activation, usual class: activators | 110,000 compounds, 0.02% hits; also: potency is read from the fitted curve at half-maximal effect
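Readout: BetaGlo luminescence (5 min, room temp) for LacZ from the normally silent maternal Peg3 allele in female Peg3LacZ-Neo ES cells. Cells 300/well, 40 h, 37C, 5% CO2. Data normalized per plate to negative controls.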
Epigenetic mod – qHTS Assay for Epigenetic Modulators; 68,000 compounds, 0.09% hits; Potency, µM (series often up to 46.1 µM), for inactives: top-dose GFP derepression (activation); mouse C127i GFP locus derepression, cytometry, 30 h; AID 597, 2007; also: % of control where 0% means no effect
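Derepression screen: silenced CMV-GFP reporter in murine C127i cells, 30 h compound incubation at 37 C, washed cells imaged by laser-scanning cytometer to enumerate GFP-expressing objects of 20 to 120 um.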
p53ts 32C kill – qHTS Screen for Compounds that Selectively Target Cancer Cells with p53 Mutations: Cytotoxicity of p53ts Cells at the Permissive Temperature; H1299-p53A138V at 32C, ATP luminescence viability, 24 h; Potency, µM (titrated, usually from 46.1 µM), for inactives: at the highest dose activity change, negative = cytotoxicity, most hits filed as cytotoxic; 130,000 compounds, 0.93% hits;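 also: potency is read from the fitted curve at half-maximal effect; 0% = DMSO and -100% = full killing by reference compound; nearly all actives have a fitted effect of over 55% in size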
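Cells: H1299 p53ts (A138V), 600/well, pre-incubated 16–30 h at 37C. Cpd up to 46 uM, 24 h, 32C. Readout: ATPlite luminescence, 20 min RT. Normalization: DMSO vs tamoxifen 100 uM. AC50 by Hill equation.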
Active calls of the source: *; [ ] = remark or other dose. Unless noted, calls follow the shape of the dose curve; as a rule, active = well fitted curve in the direction sought with a large enough effect; inconclusive = small, poorly fitted or top-dose-only effect, or another doubt; inactive = no such curve, though single readings can be large; an effect the other way counts as inactive or inconclusive.

Screening C=CCNC(=O)c1ccc(OC)cc1OC returned p53ts 39C kill -5%, Ub-GFP proteasome 4%, HBB splice mod -1%, Peg3 imprint -11%, Epigenetic mod 0% and p53ts 32C kill -2%.
Screening CC1(C)CCC2=C(O1)c1ccccc1C(=O)C2=O returned p53ts 39C kill 5µM*, Ub-GFP proteasome 6%, HBB splice mod 0%, Peg3 imprint -79%, Epigenetic mod -2% and p53ts 32C kill 5µM*.
For Cc1ccc2nc(-c3ccc(C)c(NC(=O)CSc4ccc(Cl)cc4)c3)oc2c1 the results were p53ts 39C kill -20%, Peg3 imprint 9%[10.9 µM] and p53ts 32C kill -19%.
CCc1nnc(SCC(=O)N(C)c2ccccc2)c2cc3sccc3n12 was read as p53ts 39C kill 25µM*, Peg3 imprint -9%[10.9 µM] and p53ts 32C kill -1%.
O=C(O)c1cc(-c2ccc3c(c2)OCO3)nc2ccccc12 was read as p53ts 39C kill inconclusive, Ub-GFP proteasome 2%, HBB splice mod 1%, Peg3 imprint -47%, Epigenetic mod 3% and p53ts 32C kill inconclusive.
`O=C(CSc1nnc(NC(=O)NC2CCCCC2)s1)Nc1ccccc1F` gave p53ts 39C kill 10µM*, Peg3 imprint 7%[10.9 µM] and p53ts 32C kill 10µM*.
Screening COc1ccc(OC)c(NC(=O)c2c(NCc3cccs3)sc3c2CCCC3)c1 returned p53ts 39C kill 8%, Peg3 imprint 14%[10.9 µM] and p53ts 32C kill 40%.
For CC(=O)Nc1cccc(NC(=O)CSc2ncc(-c3ccc(Cl)cc3)n2Cc2ccco2)c1 the results were p53ts 39C kill 13µM*, Ub-GFP proteasome -1%, HBB splice mod 0%[57.5 µM], Peg3 imprint -15%, Epigenetic mod 0% and p53ts 32C kill inconclusive.
Screening COC(=O)c1ccc(-n2c(C)cc(/C=N/n3cnnc3)c2C)cc1 returned p53ts 39C kill -2%, Ub-GFP proteasome 1%, HBB splice mod 0%[9.22 µM], Peg3 imprint 9%, Epigenetic mod -2% and p53ts 32C kill 1%.
`Cc1nc2c(-c3ccccc3)c(C)nn2c(N)c1-c1ccccc1` gave p53ts 39C kill inconclusive and p53ts 32C kill 11µM*.
CCOC(=O)c1ccccc1Nc1cc(C)nc2nc(C)nn12 was read as p53ts 39C kill -1%, Ub-GFP proteasome -6%, HBB splice mod 0%, Peg3 imprint -20%, Epigenetic mod 7% and p53ts 32C kill 2%.
For Brc1ccccc1-c1nc(-c2ccccc2)no1 the results were p53ts 39C kill inconclusive, Ub-GFP proteasome 15%[9.17 µM], HBB splice mod 3%[0.0738 µM], Peg3 imprint -68%, Epigenetic mod -2% and p53ts 32C kill 13µM*.
`COC(=O)COc1ccc(S(=O)(=O)Nc2ccccc2C(=O)OC)cc1` gave p53ts 39C kill 1%, Ub-GFP proteasome -6%, HBB splice mod -1%, Peg3 imprint 1%, Epigenetic mod 5% and p53ts 32C kill 4%.
CCC1CCCCN1CCCNC(=O)COc1cc(=O)n(C)c2ccccc12 (stereo not given) was read as p53ts 39C kill -21%, Ub-GFP proteasome 15%, HBB splice mod 15%, Peg3 imprint -9%, Epigenetic mod 1% and p53ts 32C kill -6%.
Screening N#C/C(=N\O)c1nc(-c2ccccc2)cs1 returned Epigenetic mod -4%[20.6 µM].
CCOc1cccc(-c2nc3ccccc3c(=O)o2)c1 was read as p53ts 39C kill 10µM*, Peg3 imprint -29%[10.9 µM] and p53ts 32C kill 10µM*.
O=C1C=C(NCCO)C(=O)c2cnccc21 was read as p53ts 39C kill 4µM*, HBB splice mod -1%, Peg3 imprint -72% and p53ts 32C kill 3.2µM*.
Screening CC1CCCN(CC(=O)Nc2ccc(S(=O)(=O)N3CCCCCC3)cc2)C1 (stereo not given) returned p53ts 39C kill -5%, Ub-GFP proteasome 5%, Epigenetic mod 2% and p53ts 32C kill -13%.
O=C(Nc1ccccc1F)NC1CCN(Cc2nnnn2Cc2ccc(F)cc2)CC1 was read as p53ts 39C kill 19%, Ub-GFP proteasome -1%, Peg3 imprint -10%, Epigenetic mod 0% and p53ts 32C kill 9%.
For Cc1cccc(-c2nc(SCCCOc3ccc(Cl)c(C)c3)n3[nH]c(=O)cc3n2)c1 the results were p53ts 39C kill 6%, Peg3 imprint -4%[10.9 µM] and p53ts 32C kill -5%.
For O=C1c2ccccc2C(=O)C1c1ccnc2ccccc12 the results were p53ts 39C kill 5.6µM* and p53ts 32C kill inconclusive.
Screening COc1ccc(Cl)cc1C(=O)Nc1ccc2c(c1)OCO2 returned p53ts 39C kill inconclusive, Ub-GFP proteasome -4%, HBB splice mod 0%, Peg3 imprint -15%, Epigenetic mod 2% and p53ts 32C kill inconclusive.
`CCOc1ccc(C(=O)Nc2nnn(CC)n2)cc1` gave p53ts 39C kill 13µM*, Ub-GFP proteasome 2%, Peg3 imprint -80%, Epigenetic mod 9% and p53ts 32C kill 10µM*.
CC(=O)Oc1c(S(=O)(=O)c2ccc(C)cc2)c(C)nn1C(C)(C)C was read as p53ts 39C kill 5%, Ub-GFP proteasome 3%, HBB splice mod -1%, Peg3 imprint -14%, Epigenetic mod 2% and p53ts 32C kill -5%.
CC(C)(C)NC(=O)NC(=O)COc1ccccc1C#N was read as p53ts 39C kill 13µM*, Ub-GFP proteasome 0%, HBB splice mod 0%[57.5 µM], Peg3 imprint -69%, Epigenetic mod 6% and p53ts 32C kill 13µM*.
For CC1=C(C(=O)OC2CCCCCC2)C(c2cccc(Cl)c2)CC(=O)N1 (stereo not given) the results were p53ts 39C kill 20µM*, Peg3 imprint -13%[10.9 µM] and p53ts 32C kill -19%.
Screening O=S(=O)(c1ccccc1)N1CCC[C@@]2(CCN(c3cccc(-c4ccccc4)c3)C2)C1 returned p53ts 39C kill -15%, Ub-GFP proteasome -14%, HBB splice mod 3%, Epigenetic mod 2%[9.22 µM] and p53ts 32C kill -8%.
Screening O=C(O)c1ccc(C(=O)Nc2cccc3ccccc23)c(C(=O)O)c1 returned p53ts 39C kill -4%[9.22 µM], Ub-GFP proteasome -2%[9.17 µM], HBB splice mod 0%[9.22 µM], Peg3 imprint -8%[10.9 µM], Epigenetic mod 0%[9.22 µM] and p53ts 32C kill 1%[9.22 µM].
Screening Cc1ccc(S(=O)(=O)N(CCO)c2cc3c(s2)CCCC3)cc1 returned p53ts 39C kill -10%, Ub-GFP proteasome 1%, HBB splice mod -1%, Peg3 imprint -13%, Epigenetic mod -1% and p53ts 32C kill -3%.
